Measured values taken from the supplement of paper PMC8975748.
Where a name gives a salt, the structure may show the parent alone. ± gives the standard deviation of the averaged measurements.

Tests used:
[1] = tested on: Saccharomyces cerevisiae BY4741 SeMeCo community; assay: mean cell size (pixel area) (pixels); higher = larger cells; conditions: 10 µM; 24 h; SM minimal medium
Procedure, shortened: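 Mean cell pixel area per well was determined by automated confocal microscopy with Harmony analysis of paraformaldehyde-fixed cells. The cells, a Saccharomyces cerevisiae BY4741 community of four plasmids that each complement one auxotrophy and carry a fluorescent marker, were incubated for 24 h with drug at a final 10 µM in SM medium in 384-well plates. Numbers are averaged over 3 replicates. Same SeMeCo high-content imaging drug screen: Selleck FDA-approved drugs at 10 µM, 24 h in SM medium, 384-well plates, 3 replicates.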

[2] = tested on: Saccharomyces cerevisiae BY4741 SeMeCo community; assay: z-score of prototroph abundance vs DMSO median; higher = larger share of this subpopulation than in DMSO controls; conditions: 10 µM; 24 h; SM minimal medium; subpopulation (auxotrophy): Prototroph
Procedure, shortened: (§1)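 Scoring was based on each subpopulation's abundance, expressed as a z-score against the vehicle-well median. A Saccharomyces cerevisiae BY4741 community with four plasmids, each restoring one auxotrophy and encoding a distinct fluorescent protein, was pre-grown overnight to OD600 1.0, diluted to 0.3, and added at 70 µl to 384-well plates acoustically predosed with library drugs (10 µM final). It then grew 24 h in minimal SM medium before paraformaldehyde fixation and automated confocal microscopy, with single-auxotroph fluorescent strains setting thresholds and autofluorescence correction.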

[3] = tested on: Saccharomyces cerevisiae BY4741 SeMeCo community; assay: z-score of subpopulation abundance vs DMSO median, subpopulation auxotrophic for M; higher = larger share of this subpopulation than in DMSO controls; conditions: 10 µM; 24 h; SM minimal medium; subpopulation (auxotrophy): M
Procedure, shortened: as §1

[4] = tested on: Saccharomyces cerevisiae BY4741 SeMeCo community; assay: z-score of subpopulation abundance vs DMSO median, subpopulation auxotrophic for L; higher = larger share of this subpopulation than in DMSO controls; conditions: 10 µM; 24 h; SM minimal medium; subpopulation (auxotrophy): L
Procedure, shortened: as §1

[5] = tested on: Saccharomyces cerevisiae BY4741 SeMeCo community; assay: z-score of subpopulation abundance vs DMSO median, subpopulation auxotrophic for U; higher = larger share of this subpopulation than in DMSO controls; conditions: 10 µM; 24 h; SM minimal medium; subpopulation (auxotrophy): U
Procedure, shortened: as §1

[6] = tested on: Saccharomyces cerevisiae BY4741 SeMeCo community; assay: z-score of subpopulation abundance vs DMSO median, subpopulation auxotrophic for H; higher = larger share of this subpopulation than in DMSO controls; conditions: 10 µM; 24 h; SM minimal medium; subpopulation (auxotrophy): H
Procedure, shortened: as §1

[7] = tested on: Saccharomyces cerevisiae BY4741 SeMeCo community; assay: z-score of subpopulation abundance vs DMSO median, subpopulation auxotrophic for LM; higher = larger share of this subpopulation than in DMSO controls; conditions: 10 µM; 24 h; SM minimal medium; subpopulation (auxotrophy): LM
Procedure, shortened: as §1

[8] = tested on: Saccharomyces cerevisiae BY4741 SeMeCo community; assay: z-score of subpopulation abundance vs DMSO median, subpopulation auxotrophic for HM; higher = larger share of this subpopulation than in DMSO controls; conditions: 10 µM; 24 h; SM minimal medium; subpopulation (auxotrophy): HM
Procedure, shortened: as §1

[9] = tested on: Saccharomyces cerevisiae BY4741 SeMeCo community; assay: z-score of subpopulation abundance vs DMSO median, subpopulation auxotrophic for HU; higher = larger share of this subpopulation than in DMSO controls; conditions: 10 µM; 24 h; SM minimal medium; subpopulation (auxotrophy): HU
Procedure, shortened: as §1

[10] = tested on: Saccharomyces cerevisiae BY4741 SeMeCo community; assay: z-score of subpopulation abundance vs DMSO median, subpopulation auxotrophic for UM; higher = larger share of this subpopulation than in DMSO controls; conditions: 10 µM; 24 h; SM minimal medium; subpopulation (auxotrophy): UM
Procedure, shortened: as §1

[11] = tested on: Saccharomyces cerevisiae BY4741 SeMeCo community; assay: z-score of subpopulation abundance vs DMSO median, subpopulation auxotrophic for HL; higher = larger share of this subpopulation than in DMSO controls; conditions: 10 µM; 24 h; SM minimal medium; subpopulation (auxotrophy): HL
Procedure, shortened: as §1

[12] = tested on: Saccharomyces cerevisiae BY4741 SeMeCo community; assay: z-score of subpopulation abundance vs DMSO median, subpopulation auxotrophic for HLU; higher = larger share of this subpopulation than in DMSO controls; conditions: 10 µM; 24 h; SM minimal medium; subpopulation (auxotrophy): HLU
Procedure, shortened: as §1

[13] = tested on: Saccharomyces cerevisiae BY4741 SeMeCo community; assay: z-score of subpopulation abundance vs DMSO median, subpopulation auxotrophic for HLM; higher = larger share of this subpopulation than in DMSO controls; conditions: 10 µM; 24 h; SM minimal medium; subpopulation (auxotrophy): HLM
Procedure, shortened: as §1

[14] = tested on: Saccharomyces cerevisiae BY4741 SeMeCo community; assay: z-score of subpopulation abundance vs DMSO median, subpopulation auxotrophic for HUM; higher = larger share of this subpopulation than in DMSO controls; conditions: 10 µM; 24 h; SM minimal medium; subpopulation (auxotrophy): HUM
Procedure, shortened: as §1

[15] = tested on: Saccharomyces cerevisiae BY4741 SeMeCo community; assay: z-score of subpopulation abundance vs DMSO median, subpopulation auxotrophic for LUM; higher = larger share of this subpopulation than in DMSO controls; conditions: 10 µM; 24 h; SM minimal medium; subpopulation (auxotrophy): LUM
Procedure, shortened: as §1

[16] = tested on: Saccharomyces cerevisiae BY4741 SeMeCo community; assay: z-score of subpopulation abundance vs DMSO median, subpopulation auxotrophic for HLUM; higher = larger share of this subpopulation than in DMSO controls; conditions: 10 µM; 24 h; SM minimal medium; subpopulation (auxotrophy): HLUM
Procedure, shortened: as §1

SMILES	mean cell size [1]	z-score of prototroph abundance [2]	z-score of subpopulation abundance [3]	z-score of subpopulation abundance [4]	z-score of subpopulation abundance [5]	z-score of subpopulation abundance [6]	z-score of subpopulation abundance [7]	z-score of subpopulation abundance [8]	z-score of subpopulation abundance [9]	z-score of subpopulation abundance [10]	z-score of subpopulation abundance [11]	z-score of subpopulation abundance [12]	z-score of subpopulation abundance [13]	z-score of subpopulation abundance [14]	z-score of subpopulation abundance [15]	z-score of subpopulation abundance [16]
C[C@]12CC[C@@H]3c4ccc(O)cc4CC[C@H]3[C@@H]1C[C@@H](O)[C@@H]2O [Estriol]	12.41 ± 0.12	0.65	-0.11	0.63	-0.19	0.24	0.01	-0.18	-0.16	-0.62	-0.01	-0.08	0.3	-0.83	-0.23	–
O=C(O)CCC(=O)Nc1ccc(S(=O)(=O)Nc2nccs2)cc1 [Succinylsulfathiazole]	12.52 ± 0.1	0.73	-0.13	-0.22	0.33	-1.14	–	-0.78	–	0.02	-0.84	-0.43	-1.01	-0.33	-0.95	–
CCCCC(F)(F)[C@@]1(O)CC[C@H]2[C@@H](CC(=O)[C@@H]2CCCCCCC(=O)O)O1 [Lubiprostone]	–	1.04	-0.11	-1.05	0.27	–	-1.08	-0.8	-0.05	-0.29	-0.29	-0.93	-1.01	-1.08	-0.67	-0.37
CC[C@H]1OC(=O)C[C@@H](O)[C@H](C)[C@@H](O[C@@H]2O[C@H](C)[C@@H](O)[C@H](N(C)C)[C@H]2O)[C@@H](CCN2C[C@H](C)C[C@H](C)C2)C[C@@H](C)C(=O)/C=C/C(C)=C/[C@@H]1CO[C@@H]1O[C@H](C)[C@@H](O)[C@@H](OC)[C@H]1OC [Tilmicosin phosphate]	12.3 ± 0.3	0.18	-0.36	0.06	-0.3	2.1	-0.81	–	-0.34	–	-0.13	-0.18	-0.09	-0.09	-0.25	-0.75
CCCCCCCCN=C(N)NC(N)=NCc1ccc(Cl)c(Cl)c1 [Olanexidine Hydrochloride semihydrate]	–	–	-3.65	-3.44	-3.91	–	-0.77	–	5.71	12.2	11.1	5.73	72.9	34.7	21.6	213
O=C1NCC2(CCN(CCc3ccccc3)CC2)O1 [Fenspiride HCl]	–	-0.38	0.25	-0.18	0.18	-0.41	-0.15	-0.15	-0.8	0.21	0.27	1.03	0.35	-0.64	-0.59	1.16
C#CCN(C)Cc1ccccc1 [Pargyline hydrochloride]	12.7 ± 0.23	0.24	-0.55	0.76	0.56	-0.83	-0.51	-0.95	-0.08	-0.55	-0.44	0.43	-0.13	0	0.15	–
